This is one part of the list. Inconclusive results are not listed. Calls of active or inactive are those of the source. Calls come from the whole dose curve; as a rule, active = well fitted inhibition curve with a large enough effect; inconclusive = small, poorly fitted or top-dose-only effect; inactive = flat fitted curve, though single readings scatter.
System: Trypanosoma brucei pyruvate kinase (TbPYK)
Assay: qHTS of Trypanosoma Brucei Inhibitors: Orthogonal Assay for Cherry-picked Compounds; note: nearly all actives have a fitted effect of over 75% in size
Conditions: recombinant TbPYK, ADP-Glo luminescence, 60 min
From the text: Members of the Trypanosomatidae family of parasitic protozoans cause a spectrum of diseases throughout the tropical and subtropical world. Sleeping sickness, caused by two subspecies of Trypanosoma brucei, is endemic to areas of sub-Saharan Africa, while Chagas' disease, a manifestation of Trypanosoma cruzi infection, is prevalent throughout Central and South America. In addition, many species of Leishmania are responsible for a range of cutaneous and visceral diseases, causing ulcers, destructive lesions and kalaazar, a lethal infection of the viscera. These diseases cause severe public health and economic burdens on populations that are often already caught in a tragic cycle of poverty, poor nutrition and disease. Collectively, parasites of the trypanosomatid family infect 30 million people worldwide (~500 million live in endemic areas), and account for ~130K deaths annually. Existing treatments have developed little in the past 50 years, and suffer from toxicity, poor efficacy and resistance; the goal of this project is to develop lead drugs that will be suitable for entry into pre-clinical trials. […] Glycolysis in axenically cultured T. cruzi, representing the intracellular pathogenic stage, is also essential for these parasites. {Engel, 1987} This project aims to discover and optimize selective inhibitors of the glycolytic enzyme pyruvate kinase (PYK) from Trypanosoma brucei, the parasite that causes sleeping sickness. […] While the primary qHTS provides a luminescence-based detection of TbPyK by measuring ATP production, the orthogonal assay will measure the amount of ADP substrate remaining. […]
Briefly, 2 uL of substrate/TbPYK buffer (all columns but column 4) are dispensed into Greiner white solid-bottom 1536-well assay plates. […] ADP-Glo reagent II is then added (5 uL), followed by a 10 minute room temperature incubation, before being transferred to a ViewLux high-throughput CCD imager (PerkinElmer), wherein single end-point measurements of luminescence are acquired using a clear filter. […]
Potency is the fitted concentration of half-maximal effect.

| SMILES | Potency |
| --- | --- |
| Cc1ccc2c(c1)=C/C(=C\c1c(O)[nH]c(=O)[nH]c1=O)C(=O)N=2 | 25.1 µM (active) |
| COc1ccc(N2C(=O)/C(=C/c3ccco3)C(=O)NC2=S)cc1 | 6.31 µM (active) |
| O=C1NC(=O)N(c2ccccc2)C(=O)/C1=C/c1ccc([N+](=O)[O-])s1 | 14.1 µM (active) |

Source: PubChem BioAssay AID720584 (National Center for Advancing Translational Sciences (NCATS), 2013)
